Source: PubChem BioAssay
Pf growth 48h = Primary qHTS for delayed death inhibitors of the malarial parasite plastid, 48 hour incubation. P. falciparum luciferase growth in erythrocytes, 48 h. Potency, µM (top dose mostly 28.7 µM), without a hit: at the highest dose activity change, negative = inhibition, most hits filed as inhibitors. hit rate 5.9% among 310,000. AID 504832, 2011
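In quantitative HTS format, infected erythrocytes bearing luciferase-reporter parasites were treated for a single generation at 37 C. Luminescence after adding detection reagent served as the growth measure.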
Pf growth 96h = Primary qHTS for delayed death inhibitors of the malarial parasite plastid, 96 hour incubation; P. falciparum luciferase reporter growth, 96 h; Potency, µM (top dose mostly 28.7 µM), without a hit: at the top dose activity change, negative = inhibition, most hits filed as inhibitors; hit rate 6.9% among 320,000; AID 504834, 2011
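P. falciparum expressing integrated firefly luciferase grown in erythrocytes (2% hematocrit, 0.05% parasitemia final) with compounds for 96 hours at 37 C, 5% CO2. Growth inhibition read as loss of luminescence after adding luciferase detection reagent.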
VACV Venus inh = qHTS for Stage-Specific Inhibitors of Vaccinia Orthopoxvirus: Venus Reporter Primary qHTS | Vaccinia virus Venus reporter expression, fluorescence | AID 720580, 2013 | hit rate 0.46% among 330,000 | Potency, µM (highest dose often 36.5 µM), for the others: top-dose activity change, negative = inhibition, most hits filed as inhibitors; calls by dose curve; tested in A549 cells; further: nearly all actives have a fitted effect of over 30% in size
VACV mCherry inh = qHTS for Stage-Specific Inhibitors of Vaccinia Orthopoxvirus: mCherry Reporter Primary qHTS. Vaccinia virus mCherry reporter infection, fluorescence. Potency, µM (series often up to 36.5 µM), inactives show top-dose activity change, negative = inhibition, actives largely listed as inhibitors. hit rate 0.63% among 310,000; calls by dose curve; tested in A549 cells; further: nearly all actives have a fitted effect of over 35% in size
AMA1-RON2 inh = qHTS for Inhibitors of AMA1-RON; Towards Development of Antimalarial Drug Lead: Primary Screen. Plasmodium falciparum AMA1 (3D7) - RON2 peptide interaction. AlphaScreen AMA1-biotinylated RON2 peptide binding. Potency, µM (doses to about 58.2 µM), inactives show at the highest dose activity change, negative = inhibition, actives largely listed as inhibitors. hit rate 0.2% among 360,000;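 further: 0% = vehicle wells and -100% = peptide control; nearly all actives have a fitted effect of over 45% in size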
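AMA1 (3D7) with his tag at 25 nM final met compounds first, then biotinylated RON2 peptide at 25 nM; detection used donor plus acceptor beads, 10 µg/mL apiece, read by AlphaScreen after 30 min at room temperature.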
Active calls of the source: *; i = inactive; u = inconclusive; x = no result shown; [ ] = dose if it differs, or a comment. A selection: hits, their analogues and other compounds. The true share with any hit is near 8.7%. Unless noted, the call rests on the fitted dose curve; in most records, active means well fitted curve in the direction sought with a large enough effect; inconclusive means small, poorly fitted or top-dose-only effect, or another doubt; inactive means no such curve, though single readings can be large; an effect the other way counts as inactive or inconclusive. Unless noted, on the % scale 0 is the no-effect control and ±100 the full control effect; potency means the concentration at half of the fitted maximal effect.

SMILES	Pf growth 48h	Pf growth 96h	VACV Venus inh	VACV mCherry inh	AMA1-RON2 inh
COc1ccc2nc(C)cc(SCC(=O)N/N=C/c3ccccc3)c2c1	-21%	4.1µM*	-15%	-24%	39%
CO/N=C(/C(=O)N[C@@H]1C(=O)N2C(C(=O)O)=C(CSC(=O)c3ccco3)CSC12)c1csc(N)n1 (stereo not given in full)	u	13µM*	x	x	x
CCc1ccc(N2C(=O)CS(=O)(=O)C23C(=O)N(Cc2ccccc2F)c2ccccc23)cc1 (stereo not given)	x	x	-3%	-1%	x
Cc1no[n+]([O-])c1COc1ccc(/C=N/n2nnnc2N)cc1	-29%	12µM*	u	14µM*	11%
COc1cc2c(cc1OC)C(c1cc(OC)c(OC)cc1[N+](=O)[O-])N(C(C)=O)CC2 (stereo not given)	14%	0%	-7%	i	-11%
CCOc1ccc2nc3cc(N)ccc3c(N)c2c1	0.76µM*	0.85µM*	3%	7%	x
O=C(COc1ccc(Nc2ccccc2)cc1)Nc1ccncc1	-6%	0%	-2%	u	u
Cc1cccc(NC(=O)c2nc[nH]c2C(=O)NCCCCCNC(=O)OC(C)(C)C)c1	2.6µM*	u	u	u	100%
COc1ccccc1NS(=O)(=O)c1ccc(N/N=C(\C)C(C)C)c([N+](=O)[O-])c1	8.3µM*	u	-27%	-27%	u
COc1cc(OC)c(C2C=C(c3ccc(C)cc3)Nc3c(C(=O)Nc4ccccc4)cnn32)cc1OC (stereo not given)	x	x	-26%	-25%	x
CCn1c(SCC(=O)Nc2ccc(-c3nc4ccc(C)cc4s3)cc2)nnc1-c1ccccc1	214%	13µM*	x	x	x
Cc1cc(C)n(CC(=O)n2nc(C)cc2C)n1	8%	10µM*	-10%	-13%	-16%
NC[C@@H]1O[C@H](C23CC4CC(CC(C4)C2)C3)Cc2c1ccc(O)c2O	9.3µM*	5.9µM*	u	u	2%
COc1ccc(S(=O)(=O)N2CCN(C3Cc4ccccc4C3)CC2)cc1	48%	10µM*	-15%	-9%	-2%
CCc1ccc(NC(=O)CCCc2nnc3n(C(C)CC)c(=O)c4sccc4n23)cc1 (stereo not given)	x	x	-13%	-10%	x
CS(=O)(=O)n1nc(-c2ccco2)nc1NCc1ccccc1Cl	x	x	-25%	u	x
COc1ccc2nc(C)cc(SCC(=O)N/N=C/c3c(OC)ccc4ccccc34)c2c1	5%	0%	-8%	i	0%
C/C(CCc1ccco1)=N/NC(=O)CCC(=O)Nc1ccc(Br)cc1	4%	10µM*	-19%	-5%	5%
COc1ccc(/C=N/NC(=O)c2ccco2)cc1OCc1ccccc1	8.3µM*	u	-8%	-9%	-7%
CC1(C)CC(=O)C2=C(C1)OC(N)=C(C#N)C21CCN(C(=O)OCc2ccccc2)CC1	-2%	13%	-10%	u	3%
COc1cccc(OC)c1C(=O)NC(=S)Nc1ccc2oc(=O)ccc2c1	3.3µM*	1.9µM*	-21%	-29%	-5%[2.32 µM]
CCCc1cc(C(=O)NCc2ccco2)no1	x	13µM*	0%	1%	-8%
CC(C)NC(=S)NC(c1ccccc1)(c1ccccc1)c1ccccc1	6.6µM*	8.3µM*	x	x	26%
COC(=O)C1C(=O)C2=C(CC1C)NC(=O)CC2c1ccc(F)cc1 (stereo not given)	15µM*	4%	-9%	i	10%
O=C1C(Cc2ccccc2)SC(=Nc2ccccc2)N1c1ccccc1 (stereo not given)	13µM*	4%	-7%	x	0%
SMILES	Pf growth 48h	Pf growth 96h	VACV Venus inh	VACV mCherry inh	AMA1-RON2 inh
O=c1c2cc(F)ccc2sn1-c1ccc(F)cc1	4.1µM*	8%	-28%	-23%	9%
Cc1cc(C(=O)Nc2ccc(S(=O)(=O)N3CCOCC3)cc2)c(C)o1	-1%	-1%	-23%	-10%	-10%
COc1cc(CNc2ccc(O)cc2)cc(Br)c1OCc1ccccc1	u	60%	-18%	-11%	49%
CCOc1cccc(N2C(=O)CC(N3CCN(c4nc5ccccc5s4)CC3)C2=O)c1 (stereo not given)	u	u	-11%	i	-17%
C#CCOCCOCCOCCNc1nc(N2CCN(C(=O)[C@H]([C@@H](C)CC)n3cc(CCC(=O)O)nn3)CC2)nc(N2CCN(C(=O)[C@H](CCCCN)n3cc(CCC(=O)O)nn3)CC2)n1	x	x	19%	-14%	1%
Cc1ccccc1-n1cc(C(=O)c2cc(Cl)ccc2O)cc(C#N)c1=O	5.2µM*	2.6µM*	-14%	-6%	0%
Cc1ccc(CNC(=O)c2ccc(N3CCC4(CC3)CC(c3cccc(Br)c3)=NO4)c(NC(=O)c3ccco3)c2)cc1	1.7µM*	3.7µM*	-15%	i	-1%
Cc1cccc(OCC(=O)N2CCN(c3nnc(-c4ccccc4)c4ccccc34)CC2)c1	u	u	x	x	-14%
COc1ccc(C2c3cc(OC)c(OC)cc3CC(=O)N2c2ccc(C)cc2)cc1 (stereo not given)	x	x	-6%	-6%	x
CCCCCCC(=O)Nc1nc(C)c(-c2csc(Nc3cc(OC)ccc3OC)n2)s1	7.4µM*	7.4µM*	u	u	9%
CCCCn1c(N)c(N(CCOC)C(=O)c2ccc(-c3cccc(C(F)(F)F)c3)o2)c(=O)[nH]c1=O	13µM*	7.4µM*	-7%	-22%	-9%
COc1ccccc1-c1cc(=O)c2c(O)ccc([N+](=O)[O-])c2o1	12µM*	10µM*	u	-25%	59%
Cc1[nH]nc2ccc(-c3cncc(OC[C@@H](N)Cc4c[nH]c5ccccc45)c3)cc12	x	x	0.89µM*	u	-22%
C=CCn1c(C(c2ccccc2)c2ccccc2)n[nH]c1=S	-20%	3.7µM*	-4%	-12%	46%
Cc1cccc(-n2c(-c3ccco3)nc3nc4ccccc4nc32)c1	1%	-7%	x	x	x
Cc1ccc(C2(CC(=O)O)CCOC(C)(C)C2)cc1 (stereo not given)	-13%	9.3µM*	x	x	-5%
COc1ccc(/C=C/c2ccc3c(Br)ccc(O)c3n2)cc1	17%[0.00184 µM]	6%	-19%	-16%	77%
COc1ccccc1CC(=O)Nc1ccc(-c2noc(COc3ccc(Cl)c(C)c3)n2)cc1	x	-12%	x	x	11%
CCCCN(C)CCNC(=O)c1c2c(nc3ccccc13)C(=O)N(C1CCCCC1)C2	x	x	-11%	-11%	x
CCOc1cccc(NC(=O)/C(C#N)=C/c2cccnc2)c1	-11%	-3%	x	x	-1%
Cc1cccc(NC(=O)CSc2nc3nc4c(cc3c(=O)n2-c2ccccc2)CCCC4)c1	5.2µM*	2.9µM*	-12%	10%	-9%
CCN1CCN(CCC(=O)Nc2ccccc2)CC1	70%	13µM*	3%	-22%	4%
COc1ccc(CCC(=O)Nc2cc(Cl)ccc2OC)cc1	x	u	-24%	i	9%
O=C1c2oc3ccc(F)cc3c(=O)c2C(c2cccc(O)c2)N1CCCN1CCOCC1 (stereo not given)	25%	10µM*	-12%	-7%	6%
